Test results: PubChem BioAssay (NCI)
This is part of a sample that, as a whole, favours compounds with a hit. Of some 79,000 tested, about 15% had one in any assay. Calls of active or inactive are those of the source. No stated cut-off is given here; in the data, active means growth inhibition above about 70%; inactive means the rest.

Experiments:
[1] = NCI Yeast Anticancer Drug Screen. Data for the rad50 strain (AID 155);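 further: 0% = growth of vehicle-only cultures of the same strain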; settings: S. cerevisiae rad50 strain growth inhibition, active compounds read high
In short: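 Compounds were tested on a yeast strain with an engineered DNA damage repair alteration; the reported value is growth inhibition normalised to vehicle treatment.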

[2] = NCI Yeast Anticancer Drug Screen. Data for the mec2-1 strain (AID 157); settings: S. cerevisiae mec2-1 strain, active compounds read high
In short: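 Readout is yeast growth inhibition, normalised to vehicle-treated controls, in the mec2-1 strain exposed to compound.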

[3] = NCI Yeast Anticancer Drug Screen. Data for the sgs1 mgt1 strain (AID 161);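 further: 0% = growth of cultures given vehicle only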; settings: S. cerevisiae sgs1 mgt1 strain, active compounds read high
In short: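 Percent growth inhibition was derived by comparing compound-exposed mutant yeast with vehicle-exposed cultures. The strain carries alterations in DNA damage repair.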

[4] = NCI Yeast Anticancer Drug Screen. Data for the cln2 rad14 strain (AID 165);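 further: 0% = growth equal to vehicle treated cultures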; settings: S. cerevisiae cln2 rad14 strain, active compounds read high
In short: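 Relative to vehicle controls, growth inhibition of compound-treated cln2 rad14 yeast was recorded.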

[5] = NCI Yeast Anticancer Drug Screen. Data for the bub3 strain (AID 167); settings: S. cerevisiae bub3 mutant strain, active compounds read high
In short: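 Growth of a checkpoint-deficient yeast mutant is measured after compound exposure. Values represent inhibition relative to vehicle.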

[6] = NCI Yeast Anticancer Drug Screen. Data for the mlh1 rad18 strain (AID 175); settings: S. cerevisiae mlh1 rad18 strain growth inhibition, active compounds read high
In short: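 Test agents were incubated with a yeast strain of defined genotype (DNA damage repair defect). Inhibition of growth was derived by comparison with vehicle-exposed cultures.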

[7] = at 5.0 µM (retest, dose inferred, filed as 0.5)
[8] = at 50.0 µM (retest, dose inferred, filed as 5.0)

Measured: growth inhibition

CC12Nc3ccccc3N1C(=O)c1ccccc12 (stereo unspecified)
inactive: [1]; at 50.0 µM unless noted 15.7% | [2]; at 50.0 µM unless noted 6.15% | [3]; at 50.0 µM unless noted -34.8% | [4]; at 50.0 µM unless noted 1.95% | [5]; at 50.0 µM unless noted -1%

CCCCC(O)CCC (stereo unspecified)
inactive: [1]; at 50.0 µM unless noted -30.4% | [2]; at 50.0 µM unless noted -52.4% | [3]; at 50.0 µM unless noted -24.8% | [4]; at 50.0 µM unless noted 4.85% | [5]; at 50.0 µM unless noted -48.7%

CCC/C(=N\NC(=S)N1CCN(c2ccccn2)CC1)c1ccccn1
active: [1]; at 50.0 µM unless noted 87.3% | [2]; at 50.0 µM unless noted 90.3% | [3]; at 50.0 µM unless noted 88.8% | [4]; at 50.0 µM unless noted 80.5%
inactive: [5]; at 50.0 µM unless noted 20.9%

Nc1nc(Cl)c(C=O)c(NCC2(CO)CC(CCc3ccccc3)C2)n1 (stereo unspecified)
inactive: [1]; at 50.0 µM unless noted 15.4% | [2]; at 50.0 µM unless noted 9.95% | [3]; at 50.0 µM unless noted -32.8% | [4]; at 50.0 µM unless noted -2.2% | [5]; at 50.0 µM unless noted -22%

O=C(O)/C=C\C(=O)Nc1cccc2ccccc12
active: [3]; [8] 88%
inactive: [1]; [7] 4% | [1]; [8] 60% | [2]; [7] -1% | [2]; [8] 30% | [3]; [7] 7% | [4]; [7] -1% | [4]; [8] 8% | [5]; [7] -1% | [5]; [8] 42% | [6]; [7] -35% | [6]; [8] 25%

C[C@H]1CC(=O)[C@@]2(O)C#C/C=C\C#C[C@@H]3Nc4c(cc(O)c5c4C(=O)c4ccccc4C5=O)[C@]24O[C@]314
active: [1]; at 50.0 µM unless noted 78% | [2]; at 50.0 µM unless noted 82% | [3]; at 50.0 µM unless noted 85.2% | [4]; at 50.0 µM unless noted 86.9% | [5]; at 50.0 µM unless noted 85.8%

CC(O)C(=O)NC1CCCCC1 (stereo unspecified)
inactive: [1]; [7] 3% | [1]; [8] 26% | [2]; [7] 1% | [2]; [8] 1% | [3]; [7] 1% | [3]; [8] 12% | [4]; [7] 1% | [4]; [8] 3% | [5]; [7] 2% | [5]; [8] -4% | [6]; [7] 3% | [6]; [8] 17%

Nc1nc(N)c(N=O)c(Nc2ccccc2)n1
inactive: [1]; at 50.0 µM unless noted 7.75% | [2]; at 50.0 µM unless noted 6.9% | [3]; at 50.0 µM unless noted -8.35% | [4]; at 50.0 µM unless noted 0.45% | [5]; at 50.0 µM unless noted 41.6%

N#CC(C#N)N=Nc1ccc(Cl)cc1
inactive: [1]; [7] 26% | [2]; [7] 18% | [3]; [7] 24% | [4]; [7] 1% | [5]; [7] 9% | [6]; [7] -1%
active: [1]; [8] 83% | [2]; [8] 73% | [3]; [8] 93% | [4]; [8] 73% | [5]; [8] 72% | [6]; [8] 87%

Cc1ccc([N+](=O)[O-])cc1N1C(=O)c2ccccc2C1=O
inactive: [1]; at 50.0 µM unless noted 14.5% | [2]; at 50.0 µM unless noted -13.6% | [3]; at 50.0 µM unless noted 12.6% | [4]; at 50.0 µM unless noted 8.2% | [5]; at 50.0 µM unless noted 13.6%

N#CC(C#N)N=Nc1cc(Cl)ccc1Cl
inactive: [1]; [7] 20% | [2]; [7] 13% | [3]; [7] 16% | [4]; [7] 8% | [5]; [7] 15% | [6]; [7] -2%
active: [1]; [8] 93% | [2]; [8] 87% | [3]; [8] 99% | [4]; [8] 87% | [5]; [8] 96% | [6]; [8] 92%

O=C(Cc1ccccc1)c1ccc(O)c(Cl)c1
active: [1]; [8] 99% | [2]; [8] 99% | [3]; [8] 99% | [4]; [8] 96% | [5]; [8] 99% | [6]; [8] 97%
inactive: [1]; [7] 20% | [2]; [7] 2% | [3]; [7] 18% | [4]; [7] 12% | [5]; [7] 7% | [6]; [7] -11%

Cc1nc2c(n1-c1ccc(Br)cc1)C(=O)c1ccccc1C2=O
inactive: [1]; at 50.0 µM unless noted 33.9% | [2]; at 50.0 µM unless noted -17.9% | [3]; at 50.0 µM unless noted -4.4% | [4]; at 50.0 µM unless noted 12.3% | [5]; at 50.0 µM unless noted -30.2%

CCc1nc(Cl)nc(Cl)c1Cl
inactive: [1]; at 50.0 µM unless noted -9.1% | [2]; at 50.0 µM unless noted -17.1% | [3]; at 50.0 µM unless noted -18.2% | [4]; at 50.0 µM unless noted 0.2%

CCCCNc1ccc(Nc2ccccc2)cc1
active: [1]; [8] 95% | [2]; [8] 96% | [3]; [8] 97% | [4]; [8] 87% | [5]; [8] 97% | [6]; [8] 94%
inactive: [1]; [7] 1% | [2]; [7] 1% | [3]; [7] 14% | [4]; [7] 1% | [5]; [7] 2% | [6]; [7] -40%

Oc1ccc(Cc2ccccc2Cl)c(O)c1
active: [1]; [8] 99% | [2]; [8] 99% | [3]; [8] 99% | [4]; [8] 98% | [5]; [8] 99% | [6]; [8] 98%
inactive: [1]; [7] 1% | [2]; [7] -4% | [3]; [7] -3% | [4]; [7] 1% | [5]; [7] -1% | [6]; [7] -22%

Cc1ccc(S(=O)(=O)CCN2CCN(C)CC2)cc1
inactive: [1]; at 50.0 µM unless noted 8.6% | [2]; at 50.0 µM unless noted -9.25% | [3]; at 50.0 µM unless noted -12.7% | [4]; at 50.0 µM unless noted -26% | [5]; at 50.0 µM unless noted -2.65%

COc1ccc(Nc2ccc3ccccc3c2)cc1
inactive: [1]; [7] 6% | [1]; [8] 0% | [2]; [7] -2% | [2]; [8] -1% | [3]; [7] -66% | [3]; [8] 50% | [4]; [7] -4% | [4]; [8] -17% | [5]; [7] 3% | [6]; [7] -31% | [6]; [8] -7%
active: [5]; [8] 72%

CN=Nc1c(O)[nH]c2ccc(C)cc12
inactive: [1]; at 50.0 µM unless noted -5.25% | [2]; at 50.0 µM unless noted 0.2% | [3]; at 50.0 µM unless noted -8.3% | [4]; at 50.0 µM unless noted -43.1% | [5]; at 50.0 µM unless noted -8.15%

CC(=O)Sc1ccc2c(c1)-c1ccccc1C2=O
inactive: [1]; at 50.0 µM unless noted 28.6% | [2]; at 50.0 µM unless noted 27.2% | [3]; at 50.0 µM unless noted 22.4% | [4]; at 50.0 µM unless noted 8.25% | [5]; at 50.0 µM unless noted 39.6%

C/C(CC(C)C(=O)O)=N/NC(N)=O (stereo unspecified)
inactive: [1]; [7] 0% | [1]; [8] 34% | [2]; [7] -8% | [2]; [8] 5% | [3]; [7] 0% | [3]; [8] 40% | [4]; [7] -6% | [4]; [8] -2% | [5]; [7] -1% | [5]; [8] 20% | [6]; [7] -31% | [6]; [8] 43%

CCCCOC(=O)/C=C\C(=O)NC(N)=O
inactive: [1]; [7] 4% | [1]; [8] 9% | [2]; [7] -1% | [2]; [8] 7% | [3]; [7] 5% | [3]; [8] 18% | [4]; [7] -3% | [4]; [8] 1% | [5]; [7] 0% | [5]; [8] 6% | [6]; [7] -21% | [6]; [8] 18%

N#CC(c1ccccc1)c1cccc2ccccc12 (stereo unspecified)
active: [3]; [8] 74%
inactive: [1]; [7] 5% | [1]; [8] 68% | [2]; [7] 3% | [2]; [8] 35% | [3]; [7] 1% | [4]; [7] -4% | [4]; [8] -4% | [5]; [7] 7% | [5]; [8] 59% | [6]; [7] -25% | [6]; [8] 56%

O=C(CNc1nncs1)NO
inactive: [1]; at 50.0 µM unless noted 15.1% | [2]; at 50.0 µM unless noted -8.95% | [3]; at 50.0 µM unless noted 0.3% | [4]; at 50.0 µM unless noted 1.05%

CCCC(=O)n1ccc2ccccc21
inactive: [1]; at 50.0 µM unless noted -14.8% | [2]; at 50.0 µM unless noted -37.6% | [3]; at 50.0 µM unless noted 7.45% | [4]; at 50.0 µM unless noted 13.4% | [5]; at 50.0 µM unless noted -12.9%

CC(CC=O)CC=O
active: [1]; [8] 82% | [3]; [8] 78% | [6]; [8] 79%
inactive: [1]; [7] 15% | [2]; [7] 3% | [2]; [8] 32% | [3]; [7] 18% | [4]; [7] 3% | [4]; [8] 31% | [5]; [7] -5% | [5]; [8] -7% | [6]; [7] 16%

C=CCc1cc(-c2cc(CC=C)c(O)c(CN(CC)CC)c2)cc(CN(CC)CC)c1O
inactive: [1]; at 50.0 µM unless noted -9% | [2]; at 50.0 µM unless noted -5.2% | [3]; at 50.0 µM unless noted -20% | [4]; at 50.0 µM unless noted -18% | [5]; at 50.0 µM unless noted -12.1%

CC(=O)OC(C)C(=O)NCC(C)O (stereo unspecified)
inactive: [1]; [7] -1% | [1]; [8] 3% | [2]; [7] -2% | [2]; [8] 0% | [3]; [7] -2% | [3]; [8] 9% | [4]; [7] -1% | [4]; [8] -7% | [5]; [7] 5% | [5]; [8] 7% | [6]; [7] -33% | [6]; [8] 20%

NN1CCOC(c2ccccc2)C1 (stereo unspecified)
inactive: [1]; [7] 15% | [1]; [8] 57% | [2]; [7] 11% | [2]; [8] 24% | [3]; [7] 7% | [3]; [8] 49% | [5]; [7] 34% | [5]; [8] 61% | [6]; [7] -12% | [6]; [8] 28%

CCO/C(C)=N\OC(=O)C(F)(F)F
inactive: [1]; at 50.0 µM unless noted -0.1% | [2]; at 50.0 µM unless noted -15.3% | [3]; at 50.0 µM unless noted 6.55% | [4]; at 50.0 µM unless noted -15.6% | [5]; at 50.0 µM unless noted 1.35%

O=C(O)CCCn1nnc2c(=O)[nH][nH]c(=O)c21
inactive: [1]; at 50.0 µM unless noted 7.3% | [2]; at 50.0 µM unless noted 5.65% | [3]; at 50.0 µM unless noted 4.4% | [4]; at 50.0 µM unless noted -7.75% | [5]; at 50.0 µM unless noted -0.25%

Cc1cc(C)c(-c2noc(-c3ccc(Cl)cc3)c2C2=NCCN2)c(C)c1
inactive: [1]; at 50.0 µM unless noted 29.9% | [2]; at 50.0 µM unless noted 18.3% | [3]; at 50.0 µM unless noted 18.1% | [4]; at 50.0 µM unless noted 38.6% | [5]; at 50.0 µM unless noted 17.7%

CC(C)NC(=O)N/C=C(\C#N)C(N)=O
inactive: [1]; [7] 4% | [2]; [7] -1% | [2]; [8] 21% | [3]; [7] 4% | [3]; [8] 63% | [4]; [7] 2% | [4]; [8] 1% | [5]; [7] -3% | [5]; [8] 20% | [6]; [7] -39% | [6]; [8] 16%
active: [1]; [8] 70%
